Hit rate of the full screen: of about 39,000 compounds, about 1,500 (3.8%) were called active. This excerpt belongs to a sample that is enriched for actives.

The subject of this experiment is HSkMC (human skeletal muscle cells). In words: cytotoxicity call (relative viability < 0.9). The following applies: 10 µM.
Consider `COc1ccc(NC(=O)Nc2ccc3c(c2)C(=O)N([C@H](C)CO)C[C@H](C)[C@H](CN(C)Cc2ccc(C(F)(F)F)cc2)O3)cc1`, for which the cytotoxicity call is “inactive”.

For the molecule `COc1cc(NC(=O)Cn2cnc3c2c(=O)n(C)c(=O)n3C)cc(OC)c1OC`, the cytotoxicity call was “inactive”.

As to `CC(C)NC(=O)N(C)C[C@H]1Oc2ccc(NS(=O)(=O)c3ccc(F)cc3)cc2CC(=O)N([C@@H](C)CO)C[C@H]1C`, the cytotoxicity call is “inactive”.

As to `C[C@H]1CN([C@@H](C)CO)C(=O)Cc2cc(NC(=O)Nc3ccc(C(F)(F)F)cc3)ccc2O[C@H]1CN(C)Cc1ccc(Oc2ccccc2)cc1`, the cytotoxicity call is “active”.

Take `Cc1cc(C(=O)Nc2cccc3c2O[C@H](CN(C)S(=O)(=O)c2cccs2)[C@H](C)CN([C@H](C)CO)C3=O)n(C)n1`: the cytotoxicity call is “inactive”.

Turning to `C[C@H](CO)N1C[C@H](C)[C@@H](CN(C)CC2CCCCC2)Oc2c(NC(=O)c3ccc(-c4nccs4)cc3)cccc2C1=O`, the cytotoxicity call was “inactive”.

Consider `C[C@H](CO)N1C[C@H](C)[C@H](CN(C)Cc2ccc(-c3ccccc3)cc2)Oc2ccc(NS(=O)(=O)c3cccs3)cc2C1=O`, for which the cytotoxicity call was “inactive”.

In the case of `COc1ccc(NC(=O)Nc2ccc3c(c2)C(=O)N([C@H](C)CO)C[C@H](C)[C@H](CN(C)Cc2ccc(C(=O)Nc4ccccc4N)cc2)OCCCC[C@@H](C)O3)cc1`, the cytotoxicity call is “inactive”.

In the case of `C[C@H]1CN([C@@H](C)CO)C(=O)c2cc(NC(=O)C3CCCCC3)ccc2O[C@@H]1CN(C)Cc1ccc(-c2ccccc2)cc1`, the cytotoxicity call was “inactive”.

Turning to `COc1ccc(S(=O)(=O)Nc2ccc3c(c2)CC(=O)N([C@@H](C)CO)C[C@@H](C)[C@@H](CN(C)Cc2ccncc2)O3)cc1`, the cytotoxicity call was “inactive”.

With `C[C@@H]1CCCCO[C@H](CN(C)S(=O)(=O)c2cn(C)cn2)[C@@H](C)CN([C@@H](C)CO)C(=O)c2cc(NC(=O)Nc3ccc(C(F)(F)F)cc3)ccc2O1`, the cytotoxicity call is “inactive”.

As for `C[C@@H]1CN([C@@H](C)CO)C(=O)c2cc(NS(=O)(=O)c3cccs3)ccc2O[C@@H]1CN(C)Cc1ccncc1`, the cytotoxicity call is “inactive”.

Consider `C[C@H]1CN([C@@H](C)CO)C(=O)Cc2cc(NC(=O)Nc3ccc4c(c3)OCO4)ccc2O[C@@H]1CN(C)Cc1ccc(Oc2ccccc2)cc1`, for which the cytotoxicity call is “inactive”.

Regarding `COc1ccc(S(=O)(=O)Nc2cccc3c2O[C@@H](CN(C)Cc2ccc(-c4ccccc4)cc2)[C@H](C)CN([C@@H](C)CO)C3=O)cc1`, the cytotoxicity call is “inactive”.

In the case of `C[C@@H]1CN([C@H](C)CO)S(=O)(=O)c2ccc(-c3ccccc3F)cc2O[C@H]1CN(C)Cc1cncnc1`, the cytotoxicity call was “inactive”.

`CN1CCN(C(=O)C[C@@H]2CC[C@@H]3[C@H](COc4ccc(NC(=O)c5cscn5)cc4C(=O)N3C)O2)CC1`: the cytotoxicity call was “inactive”.

For `CC1=C(CCC(=O)O)c2cc3[nH]c(cc4nc(cc5[nH]c(cc1n2)c(C)c5C(C)O)C(C)=C4C(C)O)c(C)c3CCC(=O)O` (stereo not drawn), the cytotoxicity call was “inactive”.

`O=C(C[C@H]1C=C[C@@H](NC(=O)Nc2cc(F)ccc2F)[C@@H](CO)O1)NCCCN1CCOCC1`: the cytotoxicity call was “inactive”.

In the case of `Cc1noc(C)c1NC(=O)N(C)C[C@@H]1Oc2c(NC(=O)c3ccc(-c4nccs4)cc3)cccc2C(=O)N([C@H](C)CO)C[C@@H]1C`, the cytotoxicity call was “inactive”.

For `C[C@@H]1CCCCO[C@H](CN(C)Cc2ccc(C(F)(F)F)cc2)[C@H](C)CN([C@H](C)CO)C(=O)c2cc(NC(=O)Nc3ccccc3)ccc2O1`, the cytotoxicity call is “active”.

Regarding `C[C@H]1CCCCO[C@H](CN(C)CC2CC2)[C@@H](C)CN([C@@H](C)CO)C(=O)c2cc(NC(=O)c3ccccc3)ccc2O1`, the cytotoxicity call is “inactive”.

As for `C[C@H](CO)N1C[C@H](C)[C@H](CN(C)C(=O)Nc2cccc(Cl)c2Cl)OCc2ccccc2-c2c(n(C)c3ccccc23)C1=O`, the cytotoxicity call was “inactive”.

`C[C@@H]1CCCCO[C@H](CN(C)CC2CCCCC2)[C@H](C)CN([C@H](C)CO)C(=O)c2cc(NC(=O)Nc3ccc(C(F)(F)F)cc3)ccc2O1`: the cytotoxicity call is “active”.

Regarding `C[C@@H]1CN([C@@H](C)CO)C(=O)c2cc(NC(=O)NC3CCCCC3)ccc2O[C@@H](C)CCCCO[C@H]1CN(C)Cc1ccc(C(F)(F)F)cc1`, the cytotoxicity call is “inactive”.

`C[C@@H]1CN([C@H](C)CO)C(=O)c2cccc(NS(=O)(=O)c3cccs3)c2O[C@H]1CN(C)C(=O)Nc1cccc2ccccc12`: the cytotoxicity call is “active”.

Take `S=C(c1cccs1)N1CCCC1`: the cytotoxicity call was “inactive”.

Turning to `CO[C@H]1CN(C)C(=O)c2cc(NS(=O)(=O)CC(F)(F)F)ccc2OC[C@@H](C)N(Cc2ccccn2)C[C@H]1C`, the cytotoxicity call was “inactive”.

For the molecule `COCC#Cc1cnc2c(c1)C(=O)N([C@@H](C)CO)C[C@@H](C)[C@H](CN(C)C(=O)c1cnccn1)O2`, the cytotoxicity call is “inactive”.

On to `C=C(C)C(=O)N1CCC=CC1=O`, for which the cytotoxicity call was “active”.

`Cc1noc(C)c1NC(=O)Nc1ccc2c(c1)C(=O)N([C@@H](C)CO)C[C@H](C)[C@@H](CN(C)C(=O)c1ccccc1)OCCCC[C@@H](C)O2`: the cytotoxicity call was “inactive”.

`Cc1noc(C)c1S(=O)(=O)Nc1ccc2c(c1)CC(=O)N([C@@H](C)CO)C[C@H](C)[C@@H](CN(C)Cc1ccc(-c3ccccc3)cc1)O2`: the cytotoxicity call is “inactive”.

Turning to `COc1cc(O)cc(OC)c1O[C@@H]1O[C@H](CO)[C@@H](O)[C@H](O)[C@H]1O`, the cytotoxicity call was “inactive”.

Consider `C[C@H]1CN([C@@H](C)CO)C(=O)Cc2cc(NS(=O)(=O)c3ccc(Cl)cc3)ccc2O[C@H]1CN(C)Cc1ccc(Cl)c(Cl)c1`, for which the cytotoxicity call was “active”.

On to `CN(C)C(=O)c1cccc(-c2cccc(-c3nc(C(=O)NC4CCCCC4)cc4c3[C@@H](CCO)N([S@@](=O)C(C)(C)C)C4)c2)c1`, for which the cytotoxicity call was “active”.

With `C[C@@H]1CN([C@H](C)CO)C(=O)c2cc(NC(=O)CCN3CCOCC3)ccc2O[C@@H]1CN(C)CC1CC1`, the cytotoxicity call is “inactive”.

`CN(C)C1CCN(C(=O)c2cnc(-c3noc4cc(-c5ccccc5C(F)(F)F)ccc34)s2)CC1`: the cytotoxicity call was “inactive”.

On to `C[C@@H]1CN([C@@H](C)CO)S(=O)(=O)c2ccc(-c3cncnc3)cc2O[C@H]1CN(C)C(=O)c1ccc2c(c1)OCO2`, for which the cytotoxicity call was “inactive”.

Take `CCCC#Cc1cnc2c(c1)C(=O)N([C@@H](C)CO)C[C@H](C)[C@H](CN(C)C(=O)c1ccc3c(c1)OCO3)O2`: the cytotoxicity call is “inactive”.

As for `COc1ccccc1C#Cc1ccc2c(c1)O[C@@H](CN(C)Cc1ccncc1)[C@H](C)CN([C@H](C)CO)S2(=O)=O`, the cytotoxicity call is “active”.

Consider `C[C@@H]1CCCCO[C@H](CN(C)C(=O)Nc2cccc3ccccc23)[C@H](C)CN([C@H](C)CO)C(=O)c2cc(NS(C)(=O)=O)ccc2O1`, for which the cytotoxicity call is “inactive”.

For `C[C@H](CO)N1C[C@H](C)[C@@H](CN(C)Cc2ccc(C(=O)O)cc2)Oc2c(NS(=O)(=O)c3cn(C)cn3)cccc2C1=O`, the cytotoxicity call was “inactive”.

Turning to `C[C@@H]1CN([C@@H](C)CO)C(=O)c2cccc(NC(=O)Nc3ccc(F)cc3)c2O[C@H]1CN(C)Cc1ccc(C(F)(F)F)cc1`, the cytotoxicity call is “inactive”.

The values above are taken from the antibiotic and cytotoxicity screens of Wong et al. (2023).
